Data published in PubChem BioAssay AID686979 (National Center for Advancing Translational Sciences (NCATS), 2013).
“And” between values parts separate entries of the source, which are not always exact repeats. Equal entries are not always repeated. Out of some 420,000 compounds screened, about 50,000 (12%) were called active. Where a call stands in place of a potency, no number is given. Roughly 26% stayed inconclusive and do not appear here. This excerpt belongs to a sample that is enriched for actives. Unmarked numbers belong to inactive results. Calls follow the shape of the dose curve; as a rule, active = well fitted inhibition curve with a large enough effect; inconclusive = small, poorly fitted or top-dose-only effect; inactive = flat fitted curve, though single readings scatter.

Experiment: qHTS for Inhibitors of human tyrosyl-DNA phosphodiesterase 1 (TDP1): qHTS in cells in presence of CPT; also: nearly all actives have a fitted effect of over 55% in size
Conditions: chicken DT40 Tdp1-/-;hTDP1 cells + 20 nM CPT, ATP luminescence, 48 h; series mostly up to 46.2 µM
Summary of the method: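 Cell growth measured by CellTiter-Glo luminescence after a minimum 48 h, 37 C compound exposure with 20 nM CPT in Tdp1-knockout DT40 cells stably expressing hTDP1, seeded 400/well; qHTS titration format.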
Potency is read from the fitted curve at half-maximal effect.

Structure (SMILES)	Potency	activity change, negative = growth inhibition
CCN(C(=O)CSc1nnc(-c2ccncc2)o1)c1ccccc1	inactive	–
O=C(CCNS(=O)(=O)c1ccc(Br)s1)NCc1ccccc1Cl	inactive	–
CC1CN(C(=O)CCC(=O)NC2CCN(Cc3ccccc3)CC2)c2ccccc2O1 (stereo unspecified)	23.1 µM (active)	–
CCn1c(NC(=O)c2ccccc2)c(-c2cccs2)c(=O)c2ccccc21	20.6 µM (active)	–
O=C(CSc1ncnc2sccc12)NC1CCS(=O)(=O)C1 (stereo unspecified)	inactive	–
Cc1ccc(-n2ncc3c(NCCCn4ccnc4)ncnc32)cc1Cl	20.6 µM (active)	–
COc1cc2c(cc1OC)CC(=O)N(CCCN(C)C[C@H]1Cc3cc(OC)c(OC)cc31)CC2	inactive	–
S=c1[nH]nc2c3c4c(sc3ncn12)CCCC4	inactive	–
CCc1ccc(-n2nnc(-c3nc(-c4ccccc4)no3)c2C)cc1	inactive	–
COc1cc(CN2CCCC(C(=O)c3ccc(SC)cc3)C2)cc(Cl)c1O (stereo unspecified)	11.6 µM (active)	–
C=CCNC(=S)NNc1ncnc2sc3c(c12)CC(C)(C)OC3	4.61 µM (active)	–
CC1CCCCN1C(=O)CCS(=O)(=O)Cc1ccccc1 (stereo unspecified)	inactive	–
Cc1ccccc1C(=O)NCC(c1ccco1)N1CCc2ccccc21 (stereo unspecified)	inactive	–
Cc1cccc(NC(=O)CSCC(=O)Nc2nnc(C3CC3)s2)c1	inactive	–
Cc1ccccc1NC(=O)Cn1c(=O)n(CC2CCCO2)c(=O)c2ccccc21 (stereo unspecified)	inactive	–
O=C(NCCCN1CCCCC1)C1CCCN(c2ncnc3c2nc2n3CCCCC2)C1 (stereo unspecified)	inactive	–
COc1ccccc1CNC(=O)CNC(=O)c1cn(-c2ccccc2OC)c(=O)c2ccccc12	inactive	–
O=C1CCNCCN1[C@H](CO)Cc1ccccc1	inactive	–
C[n+]1cc(-c2ccccc2)oc1-c1ccccc1	inactive	–
COc1ccc(SC[C@H](Cc2ccccc2)N2CCN(CCc3ccccc3)CCC2=O)cc1	23.1 µM (active)	–
COc1ccc(C)cc1S(=O)(=O)N(CC(=O)Nc1cccc([N+](=O)[O-])c1)c1ccc(C)cc1	18.4 µM (active)	–
CCCCn1nc(C(=O)N2CCc3ccccc32)c2ccccc2c1=O	18.4 µM (active)	–

Structure (SMILES)	Potency	activity change, negative = growth inhibition
O=C(CCNC(=O)c1ccc([N+](=O)[O-])cc1)NC1CCCCC1	inactive	–
C=CCNC(=O)COc1coc(CN2CCN(Cc3ccccc3)CC2)cc1=O	inactive	–
Cc1nnsc1C(=O)NCc1c(F)cccc1Cl	inactive	–
CCOc1ccccc1NC(=O)Cn1nnc(C(=O)NCc2cccs2)c1N	5.2 nM (active) and 130 nM (active)	–
CCc1cc(=O)oc2cc(C)cc(OCC(=O)N3CCC[C@@H]3C(=O)O)c12	inactive	–
Cn1c(=O)c2c(nc(CN3CCOCC3)n2Cc2ccccc2)n(C)c1=O	inactive	–
CN(Cc1ccccn1)Cc1nc(-c2ccc(Cl)cc2)no1	inactive	–
COc1ccc(CNC(=O)C(C)NCc2ccccc2Cl)cc1 (stereo unspecified)	inactive	–
CC(C)c1cc(C(=O)N2CCOc3ccc(CN4CCC(Oc5cccnc5)CC4)cc3C2)n[nH]1	–	-19.6% [at 9.04 µM]
Cc1ccc(S(=O)(=O)/N=C(/Nc2ccccn2)c2ccc(Cl)cc2)cc1	inactive	–
O=C(NC1CC(=O)N(c2ccc(F)cc2)C1)C1CCCCC1 (stereo unspecified)	inactive	–
O=S(=O)(c1cccc(-c2cn3ccccc3n2)c1)N1CCCC1	inactive	–
Cc1ccc(/C=N/NC(=O)CN2CCN(Cc3ccccc3)CC2)s1	inactive	–
COc1ccccc1OCC(=O)Nc1ccccc1C(=O)NC1CC1	inactive	–
CC(=O)N1c2ccc(S(=O)(=O)N3CCCC(C(=O)Nc4cccc(Cl)c4)C3)cc2CC1C (stereo unspecified)	16.4 µM (active)	–
CCN(CC)CCCNC(=O)CCn1nc(-c2ccc(Cl)cc2)ccc1=O	inactive	–
CCN(CC)S(=O)(=O)c1cccc(-c2n[nH]c(=S)n2/N=C/c2ccc(C(=O)OC)cc2)c1	inactive	–
CCCCCn1c(=O)[nH]c2cc(C(=O)Nc3ccc(F)cc3)ccc2c1=O	20.6 µM (active)	–
CCn1nc(C(=O)NNC(=O)C2CSC3(C)CCC(=O)N23)c2ccccc2c1=O (stereo unspecified)	inactive	–
CC1CN(C(=O)CCC(=O)NCc2cccnc2)c2ccccc2O1 (stereo unspecified)	inactive	–
COC1=NC2=NCCN2C(OC)=N1	inactive	–
O=C(CSc1nc(Nc2ccccc2)nc(N2CCOCC2)n1)Nc1cc(Cl)ccc1O	25.9 µM (active)	–

Structure (SMILES)	Potency	activity change, negative = growth inhibition
COC(=O)c1cc(C(=O)N(Cc2ccccc2)c2ccccn2)cc([N+](=O)[O-])c1	inactive	–
COc1cccc(OCCCN2CCCCCC2)c1	inactive	–
Cc1ccc(S(=O)(=O)NCCC(=O)Nc2cccc(S(N)(=O)=O)c2)cc1C	inactive	–
COc1ccccc1N1CC(C(=O)Nc2ccc(S(=O)(=O)N3CCOCC3)cc2)CC1=O (stereo unspecified)	inactive	–
Cc1nc2ccccn2c(=O)c1NC(=O)c1ccc(Br)o1	inactive	–
CCCCCCCCCCCCCCCCO	inactive	–
COc1ccc(CCNC(=O)c2cnc(Cl)c(Cl)c2)cc1	inactive	–
CC1Cc2[nH][nH]c(=O)c2C(C2CCCC2)O1 (stereo unspecified)	inactive	–
CSc1nc(O)c(Cc2ccccc2)c(=O)[nH]1	inactive	–
CC(C)CCNC(=O)c1cccnc1Sc1ccccc1	inactive	–
CCC(C)C(NC(=O)C1CCC(=O)N1C(=O)OCc1ccccc1)C(=O)NC(C(=O)N1CCCC1C(N)=O)C(C)CC (stereo unspecified)	inactive	–
CCOC(=O)CNC(=O)CSc1ncccc1-c1nc2ccccc2[nH]1	inactive	–
COc1ccc(-n2c(O)c(C=NCC(c3ccco3)N3CCCC3)c3ccccc3c2=O)cc1OC (stereo unspecified)	inactive	–
CCCC1OC23CCCCC2C(C#N)(C#N)C1(C#N)C(=N)O3 (stereo unspecified)	5.8 µM (active)	–
CC1(C(=O)OCC(=O)Nc2ncc(Cl)cc2Cl)CC1(Cl)Cl (stereo unspecified)	inactive	–
Cc1cc([N+](=O)[O-])ccc1NC(=O)C1CCCO1 (stereo unspecified)	inactive	–
Cc1ccc(CCC(=O)Nc2ncc(Cc3cc(Cl)ccc3Cl)s2)o1	0.731 µM (active)	–
O=S(=O)(c1ccc(F)cc1)N1CCN=C1SCc1cccc(F)c1	inactive	–
NS(=O)(=O)c1ccc(CCNC(=O)c2ccc([N+](=O)[O-])cc2[N+](=O)[O-])cc1	inactive	–
Cc1nnc(SCC(=O)NCCOc2ccc(Cl)cc2)n1-c1ccccc1	inactive	–
NC(=O)C1CCN(C(=O)COc2ccc3c4c(c(=O)oc3c2)CCC4)CC1	inactive	–
Cc1ccn2c(Nc3ccc4c(c3)OCCO4)c(-c3ccc(C)s3)nc2c1	inactive	–

Structure (SMILES)	Potency	activity change, negative = growth inhibition
N#Cc1ccc(S(=O)(=O)NCC(=O)OCC(=O)NCCc2ccccc2)cc1	inactive	–
O=C(CNC(=O)c1ccccc1F)c1ccc(Br)cc1	inactive	–
COc1ccc(N2CCN(C(=O)C3CCN(C(=O)c4ccccc4Cl)CC3)CC2)cc1	inactive	–
CC(=O)c1nc2ccccc2n1Cc1ccccc1	inactive	–
CC(C)(C)C1C/C(=C/c2ccco2)C(=O)/C(=C/c2ccco2)C1 (stereo unspecified)	23.1 µM (active)	–
CCC1(C)COC(c2ccc(OC)c(OC)c2)OC1 (stereo unspecified)	inactive	–
CCN(CC(=O)Nc1c(F)cccc1F)C(=O)CN1c2cccc3cccc(c23)S1(=O)=O	inactive	–
COc1ccccc1CCNC(=O)c1cnccn1	inactive	–
COc1ccc2ccccc2c1CNCc1ccccn1	inactive	–
CCOc1ccc(-n2c(O)c(/C=N/Nc3nnc(C)c(=O)[nH]3)c3ccccc3c2=O)cc1	0.651 µM (active)	–
Cc1cccc(C(=O)OC(C)C(=O)NC2CCCc3ccccc32)c1O (stereo unspecified)	inactive	–
CCNc1nc(Oc2ccc(C(=O)OC)cc2)nc(N2CCOCC2)n1	inactive	–
CC(C)[C@@H](C(=O)O)N(Cc1cccc(CN([C@H](C(=O)O)C(C)C)S(C)(=O)=O)c1)S(C)(=O)=O	inactive	–
COc1cc(OC)cc(-c2c(C#Cc3ccsc3)c3cc(-c4ccc(SC)cc4)ccc3n2C)c1	inactive	–
CCC(C)NC(=O)/C=C/c1ccc(S(=O)(=O)NCc2ccco2)cc1 (stereo unspecified)	inactive	–
CN(C)CCN1CCN(c2cc(-c3cccc(Cl)c3)nc3ccnn23)CC1	inactive	–
COC(=O)c1ccc(N2CCOCC2)c(NC(=O)c2ccc3c(c2)OCCO3)c1	inactive	–
O=C(NCc1nnc(SCC(=O)N2CCCc3ccccc32)o1)c1ccccc1F	inactive	–
C=CCNC(=O)C1CC2c3ccccc3C1c1ccccc12 (stereo unspecified)	inactive	–
O=C(CSc1ncn[nH]1)N/N=C/c1ccc(F)cc1	inactive	–
C=C1C([C@@]2(C)C(OC(C)=O)CC(=O)O[C@@](C)(COC(C)=O)C2CC(=O)OC)C(OC=O)C(OC(=O)C(O)C(C)CC)[C@]2(C)C(c3ccoc3)CC(=O)C12O (stereo partly specified)	2.59 µM (active)	–
CN(Cc1cccs1)C(=O)Cc1c[nH]c2ccccc12	inactive	–

Structure (SMILES)	Potency	activity change, negative = growth inhibition
O=C1C(=O)N(CCCN2CCOCC2)C(c2ccc([N+](=O)[O-])cc2)/C1=C(\O)c1ccc2c(c1)OCCO2 (stereo unspecified)	inactive	–
Cc1ccc2nc3n(c(=O)c2c1)CCC3	inactive	–
CCOC(=O)c1cc2c(=O)n3ccccc3nc2n(CCCOC)c1=NC(=O)C(C)Oc1ccccc1 (stereo unspecified)	inactive	–
CN(CC(=O)Nc1ccc(F)cc1)CC(=O)N1CCCCC1	inactive	–
CCN(CC(=O)NCc1cccs1)C(=O)c1ccc(OC)c(S(=O)(=O)N2CCOCC2)c1	inactive	–
COc1ccc(CCNC(=O)c2ccc3c(c2)sc2nc(-c4ccc(C)cc4)cn23)cc1OC	6.51 µM (active)	–
Cc1ccc(C(=O)Nc2ccccc2F)cc1S(=O)(=O)N1CCOCC1	inactive	–
CCOc1ccc(-c2nc(C)sc2CC(=O)O)cc1	inactive	–
O=C1/C(=C\c2ccccc2Cl)SC(=S)N1CCC(=O)N1CCCc2ccccc21	6.51 µM (active)	–
Cc1cc(C)c(S(=O)(=O)c2ccccc2)c(OC(=O)c2c(F)cccc2Cl)n1	inactive	–
Cc1ccc(-n2cc(CN(C)Cc3nccn3C)c(-c3cccc(C)c3)n2)cc1	20.6 µM (active)	–
COc1cccc(OC)c1C(=O)Nc1ccc2c(c1)n(C)c(=O)n2C	inactive	–
Cc1csc(NC(=O)CSc2nc(=O)cc(N)n2-c2ccc(F)cc2)n1	inactive	–
Cc1ccc(C(CC(=O)O)Nc2nc(N3CCCCC3)nc(N3CCCCC3)n2)cc1 (stereo unspecified)	inactive	–
Cc1ccc(Cl)cc1N1CCN(C(=O)c2cn(C)c3ccc(S(=O)(=O)N(C)C4CCCCC4)cc3c2=O)CC1	inactive	–
C=Cc1ccc(C(=O)N2CCCC(CCC(=O)N3CCN(c4ccccn4)CC3)C2)cc1 (stereo unspecified)	inactive	–
COc1ccc(C2OCC3(CO2)SC(=O)NC3=O)cc1OC (stereo unspecified)	inactive	–
Cc1ccc(S(=O)(=O)N2CCN(c3ccccc3)CC2)cc1C	inactive	–
